T cruzi growth-1 – blocks T. cruzi growth in NIH3T3 culture; T. cruzi beta-gal in NIH3T3, GalScreen luminescence, 90 h; inhibition, % at 8.34 µM; 77,000 tested, 5.9% active; AID 624255;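 active means mean inhibition above about 93%, with at least 55% of replicates each passing it, limit read from the data, passing the limit was not always enough; inconclusive means only one of those two conditions holds; inactive means neither condition holds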
C diff HTS – blocks growth of Clostridium difficile | Clostridium difficile clinical isolate growth, OD600, 24 h; hits give low values | growth activity, negative = inhibition, % at 16 µg/mL (by protocol) | 86,000 tested, 0.25% active | AID 1259249;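 active means mean growth activity at or below -80% and every replicate also at or below -80%; inconclusive means mean at or below -80% but some replicate above -80%; inactive means mean growth activity above -80%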;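 further: 0% = DMSO wells and -100% = levofloxacin 16 µg/mL wells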
Pf Dd2 growth – inhibitors of Plasmodium falciparum Dd2 growth | activity change, % at 10 µM | 94,000 tested, 2.3% active | P. falciparum Dd2 growth, SYBR Green, 72 h; hits give low values; in the data active means activity change below about -80%; inconclusive means no clear call, values can overlap the other calls
T cruzi growth-2 – inhibitors of T. cruzi proliferation; T. cruzi beta-gal in NIH3T3, GalScreen luminescence, 90 h; AID 651739; 5,600 tested, 72% active; inhibition, % at 8.35 µM; shares compounds with T cruzi growth-1;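 active means mean replicate inhibition above about 95% and at least 55% of replicates individually reaching it, limit read from the data; inconclusive means only one of the two criteria is met; inactive means neither criterion is met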
T cruzi growth-3 – Trypanosoma cruzi proliferation inhibition; shares compounds with T cruzi growth-1; T. cruzi beta-gal in NIH3T3, GalScreen luminescence, 90 h; inhibition, % at 2.09 µM; 5,600 tested, 21% active; AID 651740;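 active means mean inhibition above about 95%, with at least 55% of replicates also reaching it, limit read from the data; inconclusive means meets just one of the two conditions; inactive means meets neither condition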;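 further: plate controls were neutral control median for no effect and positive control median for full effect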
3T3 cytotox – cytotoxicity in mouse NIH/3T3 fibroblasts; shares compounds with T cruzi growth-1; 5,600 tested, 14% active; AID 651742; NIH/3T3 viability, CellTiter-Glo ATP luminescence, 90 h; cytotoxicity (signal decrease), % at 8.35 µM;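 active means mean signal decrease across replicates above about 35% based on untreated-well scatter, with enough replicates individually passing, limit read from the data; inconclusive means no rule stated though some were filed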;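 further: 0% = median of neutral control wells and 100% = median of positive control wells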
3T3 cytotox 2 – cytotoxicity in mouse NIH/3T3 fibroblasts; inhibition, % at 24.9 µM; NIH/3T3 viability, CellTiter-Glo ATP luminescence, 90 h; AID 651744; shares compounds with T cruzi growth-1; 5,600 tested, 56% active;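 active means mean loss of cell viability signal at or above a set limit, and enough replicates individually reaching it; inconclusive means meets only the mean limit or only the replicate share; inactive means meets neither condition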;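 further: 0% = median of neutral control wells and 100% = median of positive control wells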
* hit, by the source's call; ? = inconclusive; · = not tested or not shown. In the library only some 6.7% were active in any assay of this set; here they are far more common.

SMILES	T cruzi growth-1	C diff HTS	Pf Dd2 growth	T cruzi growth-2	T cruzi growth-3	3T3 cytotox	3T3 cytotox 2
C[C@H]1CCCCO[C@H](CN(C)Cc2ccc(C(F)(F)F)cc2)[C@@H](C)CN([C@@H](C)CO)C(=O)c2cc(NC(=O)Nc3ccc(C(F)(F)F)cc3)ccc2O1	81.1	6.2	40.4	·	·	·	·
C[C@H]1CN([C@@H](C)CO)C(=O)c2cccc(NC(=O)C3CC3)c2O[C@@H]1CN(C)Cc1ccc(C(=O)O)cc1	-7.4	1.1	11.8	·	·	·	·
C[C@H](CO)N1C[C@H](C)[C@H](CN(C)S(=O)(=O)c2ccccc2)OCCCC[C@H](C)Oc2ccc(N(C)C)cc2C1=O	33.7	-5.0	-38.4	·	·	·	·
CC(C)C#Cc1ccc2c(c1)O[C@H](CN(C)C(=O)C1CCC1)[C@@H](C)CN([C@H](C)CO)S2(=O)=O	112.8*	·	-27.2	98.3*	75.3	23.7	28.2*
CN1C(=O)c2cc(NC(=O)C3CCC3)ccc2OC[C@H]2O[C@H](CC(=O)NCCc3ccncc3)CC[C@H]21	·	-2.7	21.3	·	·	·	·
C[C@@H]1CN([C@@H](C)CO)C(=O)c2cc(NC(=O)NC3CCCCC3)ccc2O[C@H]1CN(C)Cc1ccc(Cl)c(Cl)c1	?	0.5	3.0	110.5*	43.1	8.2	3.1
Cc1ccccc1S(=O)(=O)N(C)C[C@@H]1OCc2ccccc2-c2ccccc2C(=O)N([C@@H](C)CO)C[C@H]1C	87.4	3.5	-52.2	·	·	·	·
C[C@@H]1CN([C@@H](C)CO)S(=O)(=O)c2ccc(C#C[C@@H](C)O)cc2O[C@H]1CN(C)CC1CCCC1	-15.8	2.6	-52.4	·	·	·	·
COc1ccc2c3c([nH]c2c1)[C@@H](CO)N(C(C)=O)CC31CN(S(=O)(=O)c2ccccc2)C1	·	-0.7	-26.0	·	·	·	·
COc1ccc(NC(=O)Nc2ccc3c(c2)C(=O)N([C@H](C)CO)C[C@@H](C)[C@H](CN(C)Cc2ccc(Cl)c(Cl)c2)OCCCC[C@H](C)O3)cc1	121.1*	-6.0	-61.8	92.9	106.5*	9.3	17.3
O=C(Nc1ccccc1)[C@H]1[C@H](CO)[C@H]2Cn3c(cccc3=O)[C@H]2N1C(=O)C1CCC1	17.9	4.3	4.3	·	·	·	·
COc1ccc(S(=O)(=O)N(C)C[C@@H]2Oc3cc(C#CC4CC4)ccc3S(=O)(=O)N([C@H](C)CO)C[C@@H]2C)cc1	109.0*	15.9	-54.0	104.3*	84.7	11.8	25.3*
COc1ccc(S(=O)(=O)N(C)C[C@@H]2OCCCC[C@H](C)Oc3ccc(NS(=O)(=O)c4ccc(Cl)cc4)cc3C(=O)N([C@@H](C)CO)C[C@@H]2C)cc1	·	-0.5	-58.9	·	·	·	·
N#C[C@H]1[C@@H](c2ccc(C3=CCCCC3)cc2)[C@@H](CO)N1C(=O)c1cccc(F)c1	60.6	-4.6	-30.9	·	·	·	·
COc1ccc(S(=O)(=O)Nc2ccc3c(c2)C(=O)N([C@H](C)CO)C[C@H](C)[C@H](CN(C)S(=O)(=O)c2ccc(Cl)cc2)OCCCC[C@H](C)O3)cc1	?	-3.7	-56.0	103.1*	107.2*	-11.7	24.5
CO[C@@H]1CN(C)C(=O)c2cc(NC(=O)C3CC3)ccc2OC[C@H](C)N(C(=O)c2ccncc2)C[C@H]1C	23.7	·	33.4	·	·	·	·
COc1ccc(NC(=O)Nc2ccc3c(c2)[C@@H]2C[C@H](CC(=O)NCc4ccc5c(c4)OCO5)O[C@H](CO)[C@@H]2O3)cc1	102.1*	-8.4	-13.4	91.6	61.5	1.6	11.6
O=C(C[C@H]1CC[C@@H]2[C@H](COC[C@H](O)CN2S(=O)(=O)c2cccc(Cl)c2)O1)Nc1ccccc1	5.6	6.1	-7.3	·	·	·	·
O=C(C[C@H]1CC[C@H]2[C@@H](COC[C@H](O)CN2S(=O)(=O)c2ccc(Cl)cc2)O1)N[C@H]1CCN(Cc2ccccc2)C1	91.9	·	-33.8	·	·	·	·
C[C@@H]1CN([C@H](C)CO)C(=O)c2cc(C#Cc3ccccc3F)cnc2O[C@@H]1CN(C)C(=O)Cc1ccncc1	76.1	8.4	-79.2	·	·	·	·

Source: PubChem (Broad Institute)
